High-throughput results from PubChem BioAssay.
Sampled rows, rich in hits. Any-hit rate of the full collection: about 4.1%.
FAS-TE inh: FAS thioesterase (human) inhibition. inhibition, % at 15 µM. P49327. 0.67% of 360,000 active. recombinant FAS-TE, OMFH fluorogenic substrate, fluorescence endpoint;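 active = compounds whose normalised, plate-corrected inhibition of enzyme fluorescence in the single-dose primary screen is 50% or more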
MPTP block: blocks calcium-induced mitochondrial swelling | inhibition, % at 10 µM | 1.4% of 360,000 active | isolated mouse mitochondria, Ca2+ swelling absorbance, 30 min;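 active = inhibition of 50% or more, scaled per plate between neutral and stimulator controls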
NR3A LBD binder: modulators (binders) of human NR3A ligand-binding domain. Tm shift relative to glycine control, % at 25 µM. 2.5% of 340,000 active. AID 1259313. NR3A LBD differential scanning fluorimetry, Tm shift; 0% = protein alone, 100% = glycine-bound protein;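 active = melting temperature shift of at least 10% of the positive control shift, at one fixed dose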
beta cell repl: inducers of beta-cell replication in MIN6 cells; MIN6 cells proliferation, ATPlite luminescence, 48 h; cells starved in 0.2% serum; 100% = growth in 10% serum; proliferation, % at 10 µM; 0.29% of 330,000 active; AID 2380;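 active = compounds whose signal lies at least 3.5 SD above the mean of all wells on their plate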
p-CIP stab down: compounds decreasing mouse p/CIP protein stability; F442A p/CIP-EGFP cells, EGFP fluorescence, 16 h; 0.01% of 290,000 active; decrease of EGFP signal, % at 10 µM; Q05BA5;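 active = EGFP signal decrease of at least 30% at 10 µM or well 3 SD below plate mean, unless failing retest; inactive = the rest, including hits failing retest or dose response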
Target sequence (Q05BA5 1-1403): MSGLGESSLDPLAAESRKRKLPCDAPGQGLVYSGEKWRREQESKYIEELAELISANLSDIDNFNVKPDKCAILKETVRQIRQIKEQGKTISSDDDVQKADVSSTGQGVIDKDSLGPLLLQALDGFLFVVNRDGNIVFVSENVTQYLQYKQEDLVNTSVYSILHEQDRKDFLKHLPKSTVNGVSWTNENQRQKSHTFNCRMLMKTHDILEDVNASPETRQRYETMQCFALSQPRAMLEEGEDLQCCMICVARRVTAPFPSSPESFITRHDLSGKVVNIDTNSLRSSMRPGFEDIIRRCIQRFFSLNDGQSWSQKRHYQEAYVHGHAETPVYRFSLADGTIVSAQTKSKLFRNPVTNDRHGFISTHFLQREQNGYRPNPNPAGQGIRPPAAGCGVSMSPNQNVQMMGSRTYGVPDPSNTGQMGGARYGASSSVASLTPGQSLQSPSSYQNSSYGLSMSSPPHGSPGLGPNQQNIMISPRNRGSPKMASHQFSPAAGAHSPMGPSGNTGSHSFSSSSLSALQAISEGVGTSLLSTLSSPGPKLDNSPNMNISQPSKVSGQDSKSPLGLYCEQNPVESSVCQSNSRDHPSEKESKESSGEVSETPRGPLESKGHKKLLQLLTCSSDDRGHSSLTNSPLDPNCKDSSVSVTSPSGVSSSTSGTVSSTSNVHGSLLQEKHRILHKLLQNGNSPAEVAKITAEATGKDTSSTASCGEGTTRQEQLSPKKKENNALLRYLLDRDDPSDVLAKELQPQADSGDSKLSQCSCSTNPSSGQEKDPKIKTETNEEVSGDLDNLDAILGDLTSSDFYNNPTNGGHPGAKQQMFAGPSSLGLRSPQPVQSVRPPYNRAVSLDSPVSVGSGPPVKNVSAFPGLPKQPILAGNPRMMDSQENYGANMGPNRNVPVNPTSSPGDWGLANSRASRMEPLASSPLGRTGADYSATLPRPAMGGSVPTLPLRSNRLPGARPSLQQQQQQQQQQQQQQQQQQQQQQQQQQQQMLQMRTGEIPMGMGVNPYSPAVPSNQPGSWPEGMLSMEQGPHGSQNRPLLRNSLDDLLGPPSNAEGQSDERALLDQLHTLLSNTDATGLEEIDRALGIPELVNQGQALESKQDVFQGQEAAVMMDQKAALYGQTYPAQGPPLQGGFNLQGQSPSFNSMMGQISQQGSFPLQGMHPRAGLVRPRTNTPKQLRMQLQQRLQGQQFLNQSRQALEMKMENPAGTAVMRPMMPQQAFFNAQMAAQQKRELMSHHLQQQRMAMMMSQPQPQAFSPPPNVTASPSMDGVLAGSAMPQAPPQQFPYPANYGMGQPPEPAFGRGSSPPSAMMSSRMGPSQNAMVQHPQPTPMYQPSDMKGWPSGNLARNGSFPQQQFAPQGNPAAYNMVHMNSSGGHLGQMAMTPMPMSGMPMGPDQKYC
Numbers stand for hits.

Screening FC(F)(F)c1cccnc1N1CCN(c2ncnc3nc[nH]c23)CC1 returned FAS-TE inh inactive, MPTP block inactive, NR3A LBD binder inactive, beta cell repl inactive and p-CIP stab down inactive.
For Cc1ccc(S(=O)(=O)Nc2cc(=O)[nH]c(SCc3ccc(Cl)cc3)n2)cc1 the results were FAS-TE inh inactive, MPTP block inactive, NR3A LBD binder 11 and p-CIP stab down inactive.
Cc1ccc2cccc(Oc3ncnc4scc(-c5ccc(Cl)cc5)c34)c2n1 was read as FAS-TE inh inactive, MPTP block inactive, NR3A LBD binder 11, beta cell repl inactive and p-CIP stab down inactive.
For COC(=O)C1=CN(c2ccc(N3CCOCC3)cc2)C(N)=C(C#N)C1c1cccc(OC)c1OC (stereo not given) the results were MPTP block inactive.
Screening COc1ccc2c(c1)Cc1sc(NC(=O)c3ccccc3)nc1-2 returned FAS-TE inh inactive, MPTP block inactive, NR3A LBD binder 10.1, beta cell repl inactive and p-CIP stab down inactive.
For O=C(N/N=C/c1ccncc1)c1cc(-c2ccc(Br)s2)[nH]n1 the results were FAS-TE inh inactive, MPTP block inactive, NR3A LBD binder 17, beta cell repl inactive and p-CIP stab down inactive.
`COc1ccc(NC(=O)Nc2nnc([C@@H]3C[C@H](O)[C@@H](CO)O3)s2)cc1` gave FAS-TE inh inactive and MPTP block inactive.
COc1cc(NC(=O)c2csc(N)n2)cc(C(=O)Nc2cccc(C(F)(F)F)c2)c1 was read as FAS-TE inh inactive, MPTP block inactive, NR3A LBD binder 19, beta cell repl inactive and p-CIP stab down inactive.
For Cn1c(=O)c2cc(NC(=O)CCc3ccccc3)ccc2n1-c1ccccc1F the results were FAS-TE inh inactive and MPTP block inactive.
`COc1ccc(-n2c(SCC(=O)Nc3ccc(Cl)cc3)nc(O)c(Cc3ccccc3)c2=O)cc1` gave FAS-TE inh inactive, MPTP block inactive, NR3A LBD binder 10, beta cell repl inactive and p-CIP stab down inactive.
Screening C=CCn1c(N)c(C(=O)Nc2cccc(C)c2)c2nc3ccccc3nc21 returned FAS-TE inh inactive, MPTP block inactive, NR3A LBD binder 18, beta cell repl inactive and p-CIP stab down inactive.
CCOC(=O)c1c(-c2ccc(C)cc2)csc1NC(=O)C1CCCO1 (stereo not given) was read as FAS-TE inh inactive, MPTP block inactive, NR3A LBD binder 10, beta cell repl inactive and p-CIP stab down inactive.
Cc1ccccc1NC1=NS(=O)(=O)c2ccccc21 was read as FAS-TE inh inactive, MPTP block inactive, NR3A LBD binder inactive, beta cell repl inactive and p-CIP stab down inactive.
Screening O=C(Nc1ccccc1Cl)c1cc(C2CCCN(S(=O)(=O)c3cccs3)C2)on1 (stereo not given) returned FAS-TE inh inactive and MPTP block inactive.
For Oc1ccc(N=Cc2ccc(O)c(O)c2)cc1 the results were FAS-TE inh inactive, MPTP block inactive, NR3A LBD binder inactive, beta cell repl inactive and p-CIP stab down inactive.
CC(=O)NCCCOc1ccc([N+](=O)[O-])cc1Cl was read as FAS-TE inh inactive, MPTP block inactive, NR3A LBD binder 10, beta cell repl inactive and p-CIP stab down inactive.
`Nc1ccc(CNC(=O)c2cc3cc(Cl)ccc3nc2N)cc1` gave MPTP block inactive.
For Cc1nnc(NC(=O)c2ccc(F)c(S(=O)(=O)N3CCCCC3)c2)s1 the results were FAS-TE inh inactive, MPTP block inactive, NR3A LBD binder 16, beta cell repl inactive and p-CIP stab down inactive.
CCCCOc1ccc(CSc2nnc(C)n2N)cc1[N+](=O)[O-] was read as FAS-TE inh inactive, MPTP block inactive, NR3A LBD binder inactive, beta cell repl inactive and p-CIP stab down inactive.
CCOC(=O)C1=CCN(S(=O)(=O)c2ccc(F)cc2)C1c1cccc(C)c1 (stereo not given) was read as FAS-TE inh inactive and MPTP block inactive.
For COc1ccc(C(C)(NC(C)=O)c2nc(-c3ccc(F)cc3OC)cs2)cc1 (stereo not given) the results were FAS-TE inh inactive and MPTP block inactive.
O=c1oc(Nc2cccc(F)c2)nc2ccccc12 was read as FAS-TE inh inactive, MPTP block inactive, NR3A LBD binder inactive, beta cell repl inactive and p-CIP stab down inactive.
CCCNC(=O)C1(C)CCN(C(=O)c2ccc(C)c(F)c2)C1 (stereo not given) was read as FAS-TE inh inactive and MPTP block inactive.
For Cc1[nH]n(-c2ccccc2)c(=O)c1C=Nc1ccc2[nH]c(=O)[nH]c2c1 the results were FAS-TE inh inactive, MPTP block inactive, NR3A LBD binder 33, beta cell repl inactive and p-CIP stab down inactive.
Oc1ccc(/C=N/N=C/c2ccc(O)c(O)c2)cc1O was read as FAS-TE inh inactive, MPTP block inactive, NR3A LBD binder 27.6, beta cell repl inactive and p-CIP stab down inactive.
For CCc1ccc(-c2cc(C)no2)cc1S(=O)(=O)Nc1cccc(CN2CCCC2)c1 the results were FAS-TE inh inactive, MPTP block inactive, NR3A LBD binder inactive, beta cell repl inactive and p-CIP stab down inactive.
For Cc1ccc(S(=O)(=O)Nc2nc(C)c(NC(=O)Nc3ccc(Cl)cc3Cl)s2)cc1 the results were FAS-TE inh inactive, MPTP block inactive, NR3A LBD binder 28, beta cell repl inactive and p-CIP stab down inactive.
`COC(=O)CN1C(=S)N(c2ccc(Cl)cc2)C(=O)C1CC(=O)Nc1ccc(Cl)cc1` (stereo not given) gave FAS-TE inh inactive, MPTP block inactive, NR3A LBD binder 20, beta cell repl inactive and p-CIP stab down inactive.
O=C(N/C(=C/c1cccc(Br)c1)c1nc(=S)[nH][nH]1)c1ccccc1 was read as FAS-TE inh inactive, MPTP block inactive, NR3A LBD binder 22, beta cell repl inactive and p-CIP stab down inactive.
O=C(Nc1cccc(Cl)c1)Nc1ccc2nccnc2c1 was read as FAS-TE inh inactive, MPTP block inactive, NR3A LBD binder 35, beta cell repl inactive and p-CIP stab down inactive.
Cc1ccc(C2CC(c3ccc(NS(C)(=O)=O)cc3)=NN2C(=O)c2ccco2)cc1 (stereo not given) was read as FAS-TE inh inactive, MPTP block inactive, NR3A LBD binder inactive, beta cell repl inactive and p-CIP stab down inactive.
For COc1ccc(CCC(=O)N2CCN(S(=O)(=O)c3ccc(OC)c([N+](=O)[O-])c3)CC2)cc1 the results were FAS-TE inh inactive and MPTP block inactive.
For CN1C(=O)/C(=C/c2ccc(OCc3ccc(F)cc3)cc2)NC1=S the results were FAS-TE inh inactive, MPTP block inactive, NR3A LBD binder inactive, beta cell repl inactive and p-CIP stab down inactive.
Screening Cc1ccccc1CN(C)CC(=O)Nc1ccccc1-c1ccccc1 returned FAS-TE inh inactive, MPTP block inactive, NR3A LBD binder 23, beta cell repl inactive and p-CIP stab down inactive.
For O=C(/C=C/[C@H]1O[C@@H](n2ccc(=O)[nH]c2=O)[C@H](O)[C@@H]1O)NCc1ccco1 the results were FAS-TE inh inactive and MPTP block inactive.
NC(=O)NC(CC(=O)NCCCc1ccccc1)c1ccc(Cl)cc1 (stereo not given) was read as FAS-TE inh inactive, MPTP block inactive, NR3A LBD binder inactive, beta cell repl inactive and p-CIP stab down inactive.
For CCOC(=O)N1CCN(C(=O)c2ccc(OCC)c(OCC)c2)CC1 the results were FAS-TE inh inactive, MPTP block inactive, NR3A LBD binder 10, beta cell repl inactive and p-CIP stab down inactive.
